High-throughput results as filed in PubChem BioAssay.
In the library only some 9% were active in any assay of this set; here they are far more common.
Lamin A splicing = changes lamin A minigene splicing in HeLa cells. HeLa LMNA splicing GFP/RFP minigene ratio, 48 h. Potency, µM (highest dose often 46.1 µM), without a hit: top-dose ratio change, negative = inhibition, usual class: inhibitors. 200,000 tested, 0.01% active; active means well fitted inhibition curve with a large enough effect in the signal ratio, with a control signal flat, not every such curve was filed as active; inconclusive means small, poorly fitted or top-dose-only effect, or effect the other way, or a change in a side signal; the % refers to the signal ratio
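S3 HeLa stable clones carrying a lamin A-EGFP splicing minigene plus DsRed2 were seeded at 600 cells/well in Opti-MEM with 2% FBS, pin-dosed and incubated 48 h at 37°C. Acumen cytometry (488 nm) gave the GFP/RFP total-intensity ratio.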
ALDH1A1 block = ALDH1A1 (human) enzyme inhibition | Purified ALDH1A1, NADH fluorescence, propionaldehyde substrate | Potency, µM (top dose mostly 75.3 µM), inactives show at the top dose activity, negative = inhibition, actives largely listed as inhibitors | AID 1030 | P00352 | 220,000 tested, 7.3% active;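 further: plate controls were no enzyme wells and a reference inhibitor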
Target sequence (P00352 whole entry, looked up): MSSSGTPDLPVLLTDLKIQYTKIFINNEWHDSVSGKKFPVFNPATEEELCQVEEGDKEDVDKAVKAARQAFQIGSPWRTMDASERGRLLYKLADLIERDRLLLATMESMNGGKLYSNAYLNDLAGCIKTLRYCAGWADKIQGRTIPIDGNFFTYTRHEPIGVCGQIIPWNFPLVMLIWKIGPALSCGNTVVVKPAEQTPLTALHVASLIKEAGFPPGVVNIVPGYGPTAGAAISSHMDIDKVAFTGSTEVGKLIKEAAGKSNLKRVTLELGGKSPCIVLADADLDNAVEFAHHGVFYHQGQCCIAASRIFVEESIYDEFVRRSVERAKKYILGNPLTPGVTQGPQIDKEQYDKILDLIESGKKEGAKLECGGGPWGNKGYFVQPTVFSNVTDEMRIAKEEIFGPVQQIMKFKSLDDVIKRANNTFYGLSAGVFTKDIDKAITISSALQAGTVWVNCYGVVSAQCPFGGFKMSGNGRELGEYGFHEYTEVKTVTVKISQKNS
IMPase Li inh = membrane-permeable IMPase blocker, potentiated with lithium; 210,000 tested, 0.35% active; CHO-M1 cells, IP1 TR-FRET (IP-One), carbachol + lithium; Potency, µM (top dose mostly 59.4 µM), for inactives: at the highest dose activity, negative = IMPase inhibition, usual class: inhibitors; active means well fitted curve in the direction sought with a large enough effect; inconclusive means small, poorly fitted or top-dose-only effect, or another doubt; inactive means no such curve, though single readings can be large; an effect the other way counts as inactive or inconclusive;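 further: IP1 builds up when IMPase is blocked and the TR-FRET signal falls; plate controls were basal vehicle for no effect and high inhibitor control for full effect; nearly all actives have a fitted effect of over 50% in size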
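CHO cells stably expressing M1 receptor (2000/well) were cultured 16–30 h, then exposed to compounds with a small lithium addition for 30 min at 37C. IP1 was measured by TR-FRET competition; AC50 from Hill fits.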
HPGD block = blocks human HPGD enzyme activity. P15428. purified HPGD, NADH fluorescence kinetic, PGE2 substrate. Potency, µM, without a hit: top-dose activity change, negative = inhibition, actives largely listed as inhibitors. 150,000 tested, 4.3% active. AID 894
Target sequence (P15428 whole entry, looked up): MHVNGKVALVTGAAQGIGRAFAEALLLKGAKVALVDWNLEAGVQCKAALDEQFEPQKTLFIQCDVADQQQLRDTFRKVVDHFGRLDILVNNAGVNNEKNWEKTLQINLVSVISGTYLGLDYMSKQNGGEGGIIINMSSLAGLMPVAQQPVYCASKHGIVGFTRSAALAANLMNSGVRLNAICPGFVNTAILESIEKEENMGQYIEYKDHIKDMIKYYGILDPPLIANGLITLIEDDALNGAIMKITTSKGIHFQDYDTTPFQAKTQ
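NADH formation kinetics: reaction with 30 uM PGE2 and 1 mM NAD+ (final), 20 nM enzyme, Tris-HCl pH 8 with Tween 20, after 15 min compound preincubation at room temperature. Fluorescence change, last versus first of five reads.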
KinaseGlo FLuc = counter-screen: inhibitors of Kinase-Glo firefly luciferase. Potency, µM (top dose mostly 38.3 µM), without a hit: at the highest dose activity change, negative = inhibition, hits mostly inhibitors. AID 1379. Kinase-Glo luciferase, ATP luminescence, 8 min. 200,000 tested, 0.28% active. Q27757; active means well fitted curve in the direction sought with a large enough effect; inconclusive means small, poorly fitted or top-dose-only effect, or another doubt; inactive means no such curve, though single readings can be large; an effect the other way counts as inactive or inconclusive; further: nearly all actives have a fitted effect of over 60% in size
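Kinase-Glo luciferase light output from ATP and luciferin was measured with 10 uM ATP, within the enzyme's linear range. Buffer: 50 mM imidazole pH 7.2, 50 mM KCl, 7 mM MgCl2, 0.01% Tween 20, 0.05% BSA; luminescence read after 8 min at ambient temperature.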
* hit, by the source's call; ? = inconclusive; nt = no result given; ! = a repeat was not active; [ ] = dose if it differs, or a comment. Unless noted, the call rests on the fitted dose curve; in most records, active means well fitted inhibition curve with a large enough effect (not every such curve was filed as active); inconclusive means small, poorly fitted or top-dose-only effect, or another doubt; inactive means no such curve, though single readings can be large or run the other way. Unless noted, on the % scale 0 is the no-effect control and ±100 the full control effect; potency means the concentration at half of the fitted maximal effect.

SMILES	Lamin A splicing	ALDH1A1 block	IMPase Li inh	HPGD block	KinaseGlo FLuc
O=C(CN1C(=O)S/C(=C/c2cc(Br)cs2)C1=O)N1CCOCC1	-9%	22µM*	18%	-7%	1%
O=C(c1csnn1)N1CCC2(CCN(Cc3ccccc3)CC2)CC1	nt	0%	31%	-9%	1%
COc1ccc(-c2cn3c(n2)sc2cc(C(=O)Nc4ccc(C)c(Cl)c4)ccc23)cc1	-6%[46 µM]	nt	nt	nt	nt
N/N=C1/CC(=O)NC(=O)N1	nt	?	-5%	?	0%[7.66 µM]
Cc1[nH][nH]c(=O)c1C(c1ccc(-c2ccc(F)cc2)o1)c1c(C)[nH][nH]c1=O	?	25µM*	12%	nt	3%
CC1CCCCN1C(=O)CSc1nc2ccsc2c(=O)n1Cc1ccccn1 (centres undefined)	0%	16µM*	10%[38.3 µM]	-13%	0%
CC1CCCC(NC(=O)COC(=O)CN2C(=O)C3CCCCC3C2=O)C1C (centres undefined)	-5%	25µM*	-4%	-18%	-1%
O=C(CSc1n[nH]c(-c2ccccc2)n1)Nc1ncccn1	8%[46 µM]	1%	8%	nt	-1%
S=c1[nH]nc(COc2ccccc2)n1Cc1ccccc1	?	11µM*	23%	?	-3%
COC(=O)c1cc(OC)c(OC)cc1NC(=O)Cc1cccs1	nt	3.2µM*	31%	nt	-4%
CCOc1cc(S(=O)(=O)NC2CCCCCC2)ccc1F	?	3.2µM*	52%[38.3 µM]	25µM*	7%
O=C(NCCc1ccccc1)c1cc2sccc2n1Cc1ccccc1	11%	?	6%[38.3 µM]	16µM*	0%
O=C(O)[C@@H](O)[C@@H](O)[C@@H](O)[C@@H](O)c1nc2ccccc2s1	nt	2%[13.5 µM]	0%	3.5µM*	-6%[7.66 µM]
C[C@@]12CCC(=O)C=C1CC[C@@H]1[C@@H]2[C@H](O)C[C@]2(C)[C@@H]1CC[C@]2(O)C(=O)CO	13%	-2%[20.9 µM]	nt	-1%	0%[17.1 µM]
N#Cc1ccccc1NC(=S)Nc1ccc(F)cc1	?	-1%	0%	nt	-3%
Cn1c(SCC(=O)N2CCCc3ccccc32)nnc1-c1ccco1	-1%	2%	nt	nt	nt
c1ccc(-c2nc(-c3ccccn3)no2)cc1	-14%	13%	-2%	-4%	3.2µM*
CN1CC2(C)OC(=O)C(Cl)=C2CC1c1ccccc1 (centres undefined)	-9%	13µM*	-3%	-2%	-4%
Cc1cccc(-c2nsc(SCC(=O)NCc3ccc4c(c3)OCO4)n2)c1	?	4%	-2%	-7%	3%
NS(=O)(=O)c1cc(C(=O)O)c(O)c2ccccc12	nt	-15%[13.5 µM]	-4%	-26%	-5%[7.66 µM]
CCOc1ccc2cc(C#N)c(SCC(=O)NC(C)CC)nc2c1 (centres undefined)	-24%	7%	3.5µM*	-23%	-1%
CCc1nnc(NC(=O)CSc2nc3c([nH]c4ccccc43)c(=O)n2-c2ccc(C)cc2)s1	-11%[46 µM]	nt	nt	nt	nt
N#C/C(C(=O)NCc1ccco1)=C1/SC=C(c2ccccc2)N1c1ccccc1	7%	?	11µM*	?	-4%
CCn1c(O)c(/C=C/C=C/C=Nc2ccccc2)sc1=S	19%[46 µM]	?	6%	nt	-11%
CCOc1ccc(S(=O)(=O)Nc2cccc(-c3ccc(N4CCCC4)nn3)c2)cc1	-19%[46 µM]	nt	nt	nt	nt
SMILES	Lamin A splicing	ALDH1A1 block	IMPase Li inh	HPGD block	KinaseGlo FLuc
COc1ccc(-n2c3c(cc(C(=O)NNc4ccccc4C)c2=O)C(=O)CC(C)(C)C3)cc1	3%[9.22 µM]	20µM*	-3%	nt	1%
O=C(N/N=C/c1sc(=O)n(-c2ccccc2)c1Cl)c1ccncc1	?	10µM*	-23%	-22%	-4%
CCOc1ccc(C2CC(=O)Nc3c2c(=O)nc(SCc2ccccc2C)n3C)cc1OC (centres undefined)	-2%[46 µM]	nt	nt	nt	nt
COc1ccccc1N1CCN(C[C@@H](O)COc2cccc3ccccc23)CC1	?	?	32%	-13%	0%
CC[C@]1(O)C[C@@H]2CN(CCc3c([nH]c4ccccc34)[C@@](C(=O)OC)(c3cc4c(cc3OC)N(C)C3[C@]45CCN4CC=C[C@](CC)(C45)[C@@H](OC(C)=O)[C@]3(O)C(=O)OC)C2)C1 (some centres undefined)	nt	4%	-17%	nt	nt
COc1cc(OC)cc(-n2nnnc2SCC(=O)N2CCCc3ccccc32)c1	-9%	2.8µM*	15%	-18%	-3%
C[n+]1cc[nH]c1SCC(=O)c1ccc(Cl)cc1	nt	19µM*	1%	nt	-12%
O=C(CSC1=NCCS1)NC1CCCC1	0%[0.0737 µM]	7%	-11%[38.3 µM]	25µM*	-2%
CCc1cccc(NC(=O)CN2C=NS(=O)(=O)c3ccccc32)c1	4%[46 µM]	nt	nt	nt	nt
COc1ccc(OC)c(-n2c(=S)[nH]c3cc(C(=O)NCCCN4CCCC4=O)ccc3c2=O)c1	9%	-10%	-1%[38.3 µM]	-1%	-1%
Cc1c(NC(=S)Nc2cccc(Cl)c2)c(=O)n(-c2ccccc2)n1C	16%[46 µM]	-3%	-6%	nt	5%
COc1ccc(NC(=O)N2CCC(n3nnc4cc(C)ccc43)CC2)cc1	-4%	2%	10%	-6%	-5%
O=C(c1cc(-c2ccccn2)nc2c(Cl)cccc12)N1CCN(C(=O)C2CCCO2)CC1 (centres undefined)	-2%	-6%	-2%[38.3 µM]	-16%	13%
CCOC(=O)CN1C(=O)N[C@@H](c2cccc(C(F)(F)F)c2)[C@@H](C(=O)OC)[C@H]1C	-14%[9.22 µM]	3%[13.5 µM]	12%	3%	-2%[7.66 µM]
O=c1c2ccccc2n2c(-c3cccc(Cl)c3)nnc2n1Cc1ccccc1	-16%	-9%	6%	-20%	0%
O=C(CN1C(=O)COc2ccccc21)NCCC1=CCCCC1	14%	?	12%[38.3 µM]	0%	-2%
CCn1c(SCc2ccc(F)cc2)nc2c(c1=O)SCC2	nt	-6%	6%	nt	2%
CCCCOCC1CN(c2ccccc2)C(=O)CS1 (centres undefined)	-3%	13µM*	17%[38.3 µM]	-5%	3%
O=C(NC(Cc1ccccc1)c1nc2ccccc2[nH]1)C1CC(=O)N(c2ccc3c(c2)OCCO3)C1 (centres undefined)	0%	10µM*	-6%[38.3 µM]	-13%	-7%
CCCc1cc(=O)[nH]c(SCc2ccc(Cl)cc2)n1	21%	1%	32%[38.3 µM]	16µM*	-1%
N#C/C(=C\c1cccc([N+](=O)[O-])c1)C(=O)Nc1cccnc1	nt	11µM*	-5%	nt	3%
CC(C)C(=O)Nc1ccc(C(=O)NNC(=O)CCCOc2ccc(Cl)cc2Cl)cc1	11%	11%	2%[38.3 µM]	-7%	3%
O=C(CCc1nnc(C2CCCCC2)o1)NCCCOc1cccnc1	nt	1%	-2%	nt	nt
